Data taken from a collection of fitness landscapes (doi:10.1038/s41467-024-54723-y).
In all, about 18,000 sequences were measured (“TetR repression strength (sort-seq, GFP reporter)”: median about 0.23, highest 2% from about 0.68 on). Shown is part of a subset that was picked to be rich in the highest values.

The sequences below were run against TetR (class B, Tn10) (UniProt P04483) (assay: TetR repression strength (sort-seq, GFP reporter) (relative to tetO2 = 1); higher = stronger repression). Conditions: E. coli.
Sequence of TetR (class B, Tn10) (P04483 whole entry): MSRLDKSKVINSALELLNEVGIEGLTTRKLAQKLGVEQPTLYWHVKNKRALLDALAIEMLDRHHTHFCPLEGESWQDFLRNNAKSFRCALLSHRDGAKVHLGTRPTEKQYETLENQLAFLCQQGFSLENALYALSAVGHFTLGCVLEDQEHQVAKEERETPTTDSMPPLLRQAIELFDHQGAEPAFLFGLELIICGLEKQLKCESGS
How it was run: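 In LB with 50 µg/mL chloramphenicol, E. coli SIG10-MAX holding a low-copy library with eight randomized operator positions between a constitutive promoter and sfGFP, plus constitutive TetR, grew for 5 h at 37 °C. FACS then sorted 10^6 cells into 13 fluorescence bins for Illumina sequencing of each bin. Repression strength equals the top bin index plus one less the read-weighted mean bin, normalized to the unaltered operator. Values from three independent transformations were averaged when reads were ≥30 in every replicate and the CV was ≤0.5.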

Row | Sequence | TetR repression strength
1 | TCCCGTGCAGTGATTGAGA | 0.165
2 | TCCCAATCAGTGTCAGAGA | 0.335
3 | TCCCCTATAGTGATAGAGA | 0.982
4 | TCCCTCGGAGTCTGAGAGA | 1.02
5 | TCCCGAACAGTAACGGAGA | 0.571
6 | TCCCTTTTAGTATACGAGA | 0.242
7 | TCCCTAACAGTGAATGAGA | 0.46
8 | TCCCATTCAGTGCACGAGA | 0.691
9 | TCCCGACAAGTGCAGGAGA | 0.684
10 | TCCCGGATAGTTGATGAGA | 0.285
11 | TCCCGTTCAGTGATCGAGA | 0.724
12 | TCCCGCAGAGTGTAGGAGA | 0.191
13 | TCCCTTGCAGTGATCGAGA | 0.654
14 | TCCCGGGGAGTTACAGAGA | 0.903
15 | TCCCGAATAGTCGACGAGA | 0.165
16 | TCCCAGTCAGTTTGCGAGA | 0.167
17 | TCCCGAACAGTGGGTGAGA | 0.949
18 | TCCCGTCAAGTACGCGAGA | 0.196
19 | TCCCGGTCAGTGGCCGAGA | 0.523
20 | TCCCGAGCAGTGATGGAGA | 0.371
21 | TCCCATAAAGTGCTCGAGA | 0.225
22 | TCCCTTAAAGTATTCGAGA | 0.311
23 | TCCCTGGCAGTTAGGGAGA | 0.365
24 | TCCCTAAGAGTACTGGAGA | 0.401
25 | TCCCGCTGAGTTTTTGAGA | 0.307
26 | TCCCATGGAGTGTAAGAGA | 0.236

Row | Sequence | TetR repression strength
27 | TCCCAACCAGTAATGGAGA | 0.713
28 | TCCCTATCAGTGTTTGAGA | 0.767
29 | TCCCTTTGAGTTATCGAGA | 0.384
30 | TCCCGCTCAGTGCCAGAGA | 0.801
31 | TCCCCTCGAGTGATTGAGA | 0.244
32 | TCCCCGAAAGTCGCGGAGA | 0.128
33 | TCCCCGTCAGTGATAGAGA | 0.35
34 | TCCCAGGAAGTGATTGAGA | 0.266
35 | TCCCTGGAAGTAATCGAGA | 0.241
36 | TCCCTCGAAGTAGGGGAGA | 0.154
37 | TCCCTGTCAGTCGGGGAGA | 0.154
38 | TCCCGTCGAGTGCCGGAGA | 0.363
39 | TCCCGAACAGTGTGTGAGA | 0.161
40 | TCCCATACAGTGCGCGAGA | 0.394
41 | TCCCGTTGAGTGTTGGAGA | 1.1
42 | TCCCTAGGAGTAACGGAGA | 0.183
43 | TCCCGGAGAGTATAAGAGA | 0.289
44 | TCCCTCGTAGTGAGTGAGA | 0.507
45 | TCCCGACGAGTACATGAGA | 0.629
46 | TCCCTGTGAGTTCGGGAGA | 0.369
47 | TCCCTAACAGTGATTGAGA | 0.745
48 | TCCCATTAAGTGCATGAGA | 0.106
49 | TCCCCTCTAGTGTAAGAGA | 0.155
50 | TCCCTGAGAGTCGAAGAGA | 1.18
51 | TCCCGCGTAGTAGGAGAGA | 0.691
52 | TCCCCGAGAGTGCCAGAGA | 0.411

Row | Sequence | TetR repression strength
53 | TCCCACATAGTATGTGAGA | 1.23
54 | TCCCACTGAGTTGGAGAGA | 0.16
55 | TCCCCACTAGTAAAAGAGA | 0.303
56 | TCCCGCATAGTTATTGAGA | 0.197
57 | TCCCTCCGAGTAGGTGAGA | 0.222
58 | TCCCTATCAGTGCTCGAGA | 0.993
59 | TCCCAATCAGTGAGAGAGA | 0.538
60 | TCCCAATCAGTTTAAGAGA | 0.368
61 | TCCCGTGTAGTGATCGAGA | 0.209
62 | TCCCGGAAAGTTGTGGAGA | 0.275
63 | TCCCTTATAGTATCAGAGA | 0.186
64 | TCCCAGAGAGTTAGCGAGA | 0.557
65 | TCCCGGGGAGTCCTCGAGA | 0.242
66 | TCCCGTGTAGTTCTGGAGA | 0.189
67 | TCCCGTAAAGTTCAAGAGA | 0.415
68 | TCCCTAGCAGTGATCGAGA | 0.659
69 | TCCCTGCCAGTATAGGAGA | 0.308
70 | TCCCTGTCAGTTATAGAGA | 0.649
71 | TCCCATCCAGTGGGGGAGA | 0.175
72 | TCCCTATCAGTGACGGAGA | 0.472
73 | TCCCCGTGAGTCTGAGAGA | 0.215
74 | TCCCGGAAAGTAGCAGAGA | 0.0718
75 | TCCCTATCAGTGCTTGAGA | 0.701
76 | TCCCGCTAAGTCCGGGAGA | 0.188
77 | TCCCTTTTAGTGTGGGAGA | 0.317
78 | TCCCTTGCAGTTATAGAGA | 0.461

Row | Sequence | TetR repression strength
79 | TCCCGCAAAGTCAGGGAGA | 0.273
80 | TCCCGACGAGTCGACGAGA | 0.178
81 | TCCCGTTGAGTCGATGAGA | 0.335
82 | TCCCGGGTAGTGGTGGAGA | 0.277
83 | TCCCTATCAGTGGGCGAGA | 0.541
84 | TCCCGTGCAGTAAACGAGA | 0.326
85 | TCCCTTGCAGTATGAGAGA | 0.157
86 | TCCCTAGTAGTGGCTGAGA | 0.905
87 | TCCCGACTAGTTAGTGAGA | 0.25
88 | TCCCATGTAGTATGCGAGA | 0.327
89 | TCCCGTCCAGTGCTTGAGA | 0.915
90 | TCCCAGTCAGTAGGCGAGA | 0.16
91 | TCCCACGTAGTCAATGAGA | 0.157
92 | TCCCGGTCAGTGACCGAGA | 0.715
93 | TCCCAATCAGTTTGAGAGA | 0.144
94 | TCCCCGTGAGTGCATGAGA | 0.122
95 | TCCCTTCAAGTGCGGGAGA | 0.0975
96 | TCCCCAACAGTCTTGGAGA | 0.692
97 | TCCCAATCAGTAACGGAGA | 0.802
98 | TCCCATATAGTTTGGGAGA | 0.175
99 | TCCCATGGAGTGATAGAGA | 0.548
100 | TCCCTGTCAGTGATAGAGA | 0.863
101 | TCCCTAGTAGTGATAGAGA | 0.533
102 | TCCCAGAAAGTCGGGGAGA | 0.0115
103 | TCCCGGACAGTTGGGGAGA | 0.922
104 | TCCCTAGCAGTGGTGGAGA | 0.27

Row | Sequence | TetR repression strength
105 | TCCCTATTAGTGACTGAGA | 0.345
106 | TCCCCCGTAGTAGGAGAGA | 0.197
107 | TCCCACTCAGTGAGAGAGA | 0.514
108 | TCCCCGCCAGTTGGCGAGA | 0.16
109 | TCCCTGGTAGTGAGAGAGA | 0.326
110 | TCCCCGGCAGTGGTGGAGA | 0.25
111 | TCCCCAGCAGTGAGGGAGA | 0.0743
112 | TCCCGAGGAGTTAACGAGA | 0.535
113 | TCCCAAAGAGTGGTAGAGA | 0.164
114 | TCCCTCGTAGTGTTTGAGA | 0.362
115 | TCCCGGTTAGTTACGGAGA | 0.211
116 | TCCCTATCAGTACGTGAGA | 0.349
117 | TCCCGGGGAGTGGGCGAGA | 0.225
118 | TCCCATTGAGTGCTTGAGA | 0.36
119 | TCCCCAGGAGTATCGGAGA | 0
120 | TCCCGGGCAGTCTGGGAGA | 1.2
121 | TCCCAAGGAGTGATAGAGA | 0.977
122 | TCCCGAGCAGTGATCGAGA | 0.708
123 | TCCCCGGAAGTTACGGAGA | 0.343
124 | TCCCTAGGAGTGCTGGAGA | 0.382
125 | TCCCGGAGAGTATGCGAGA | 0.159
126 | TCCCGGAGAGTCGTTGAGA | 0.118
127 | TCCCGTCAAGTAGCCGAGA | 1.02
128 | TCCCGGACAGTGTGTGAGA | 0.2
129 | TCCCTGATAGTGCTCGAGA | 0.215
130 | TCCCGGTTAGTGCAAGAGA | 0.415
